PubChem BioAssay (NCI)
About 83,000 compounds went through this panel and 20% of them were active in at least one assay; those are over-represented in the sample as a whole.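 Single-concentration screen, 48 h exposure, 96-well plates. Endpoint: percent growth. Below 10 = active.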 Values without a mark were called inactive. Active and inactive are the calls of the source.

How the values were obtained:
Assay in all cases: NCI-60 one-dose screen, 48 h (100 = growth as untreated, 0 = no growth, -100 = all killed)
Conditions in all cases: 10 µM unless noted
[1] = system: NCI-H23 lung
[2] = system: NCI-H226 lung
[3] = system: NCI-H322M lung
[4] = system: HOP-62 NSCLC
[5] = system: NCI-H460 lung
[6] = system: HOP-92 NSCLC
[7] = system: NCI-H522 lung
[8] = system: A549/ATCC NSCLC
[9] = system: 786-0 renal
[10] = system: COLO 205 colon

| SMILES | growth [1] | growth [2] | growth [3] | growth [4] | growth [5] | growth [6] | growth [7] | growth [8] | growth [9] | growth [10] |
| --- | --- | --- | --- | --- | --- | --- | --- | --- | --- | --- |
| CCC(CC)NCC(C)(C)O | 97.7% | 109% | 94% | 119% | 103% | 105% | 105% | 102% | 107% | 120% |
| CNC(=O)c1cncc(Cn2nc(C)c(NC(=O)c3ccc(COc4ccc(C(F)(F)F)cc4C)cc3)c2C)c1 | 49.3% | 58.1% | 88.8% | 56.9% | 62% | 79.2% | 49.2% | 55% | 68.8% | 66.9% |
| C=C1C(=O)O[C@H]2[C@H]1CC/C(C(=O)NCCCCCNC(=O)/C1=C/CC[C@@]3(C)O[C@H]3[C@H]3OC(=O)C(=C)[C@@H]3CC1)=C\CC[C@@]1(C)O[C@@H]21 | 97.6% | 103% | 93.9% | 98.8% | 109% | 105% | 89.3% | 95.3% | 101% | 102% |
| COc1ccc(C(=O)c2cc(C)c(OC)c(C)c2)c(OC)c1NC(C)=O | 29.5% | 17.4% | 42.7% | 20.3% | 3.32% (active) | 6.76% (active) | 13.4% | 18.1% | 13.7% | -5.99% (active) |
| CCCOC(=O)N[C@H]1CCc2cc(OC)c(OC)c(OC)c2-c2ccc(SC)c(=O)cc21 | 35% | 13% | 32.7% | 39.3% | 0.992% (active) | 34.9% | 21.5% | 22.6% | 24.1% | 1.57% (active) |
| Cc1ccc(NC(=O)c2cc(-c3nc4ccccc4s3)c(=O)n(NS(=O)(=O)c3ccc(Cl)cc3)c2N)cc1 | 102% | 80.6% | 97.8% | 106% | 105% | 103% | 94.4% | 100% | 101% | 114% |
| Nc1c(C(=O)Nc2ccnc3ccccc23)sc2nc3c(cc12)CN(Cc1ccccc1)CC3 | 70.3% | 53.1% | 90.3% | 111% | 87.4% | 66.7% | 70.1% | 85.1% | 66.3% | 97.3% |
| CCCCCCCCOc1ccc(/C=N/Nc2cc(C)nc3ccc(Br)cc23)cc1 | 81.9% | 97.4% | 95.6% | 87.5% | 16.1% | 105% | 71.6% | 27.9% | 28.9% | 83.9% |
| Cc1cc2nc3c4ccc(Br)cc4n(CCN(C)C)c3nc2cc1C | 14.8% | 1.57% (active) | 18.9% | 16% | 2.47% (active) | 34.8% | -1.24% (active) | 5.41% (active) | 23.2% | -8% (active) |
| O=C(O)c1ccc(NCc2cn(-c3ccc(C(F)(F)F)cc3)nc2-c2ccc(C(=O)O)cc2)cc1 | 107% | 111% | 106% | 101% | 103% | -7.09% (active) | 93.1% | 106% | 105% | 119% |
| O=C(Cn1c(C(=O)c2ccccc2)nc2ccccc21)c1ccc(F)cc1 | 67.3% | 84% | 75% | 78.2% | 98.6% | 77.3% | -9.34% (active) | 79.3% | 75.9% | 119% |
| COc1ccc(/C=N/NC(=O)c2cnn3c2NC(c2ccccc2)C3)cc1OC (stereo not given) | 73.9% | 94.1% | 75.4% | 60% | 28.3% | 73.2% | 42.8% | 54.2% | 76.2% | 45.7% |
| Cc1nc2sccn2c1-c1cn2ccsc2n1 | 60.2% | 84.3% | 82.7% | 90.7% | 65.9% | 69.6% | 89.2% | 98.9% | 95.8% | 87.2% |
| COc1cc(C=O)ccc1OC1OC(COC(C)=O)C(OC(C)=O)C(OC(C)=O)C1OC(C)=O (stereo not given) | 102% | 93.8% | 120% | 94% | 104% | 88.7% | 104% | 94.8% | 105% | 98.7% |
| Cc1nc2sccn2c1-c1nc2sccn2c1/C=C1/C(=O)Nc2ccccc21 | 53.4% | 63.1% | 67.1% | 53.7% | 20.5% | 4.55% (active) | -6.81% (active) | 39.5% | 51.1% | 20.1% |
| Cc1cc2c(C(=O)NCC#N)cccc2n1-c1nc2c(c(NCc3ccccc3)n1)CCCC2 | -41.8% (active) | -69.3% (active) | -19.5% (active) | -16.9% (active) | -35.7% (active) | -63.4% (active) | -24.9% (active) | -38.9% (active) | -56.8% (active) | -51% (active) |
| O=S(=O)(NCCNc1nccc(-c2c(-c3cccc(F)c3)nc3sccn23)n1)c1ccccc1 | 56.1% | 34.5% | 51.5% | 60.2% | 25.9% | 51.5% | 43.7% | 25.2% | 47.4% | 24.2% |
| Cc1ncc(C(=O)Nc2ccc(CN3CCN(C)CC3)c(C(F)(F)F)c2)cc1C#Cc1cnc(N)cc1C#N | 30.6% | -71% (active) | 28% | 42.3% | -77.6% (active) | 17.3% | -46.2% (active) | -89.5% (active) | -65.5% (active) | 21.5% |
| O=C(/C(=C\c1ccc([N+](=O)[O-])cc1)S(=O)Cc1ccc(F)cc1)c1ccc(F)cc1 (stereo not given) | 46.7% | 77.9% | 79.9% | 38.1% | 30.9% | 65.2% | -22.1% (active) | 79.9% | -43.9% (active) | 8.65% (active) |
| Cn1ccnc1C(=O)/C=C/c1ccc(CC(=O)Nc2ccc(F)cc2)cc1 | 27.8% | 82.5% | 42.8% | 18.4% | 3.59% (active) | 71% | 16.9% | 38.2% | 30.4% | 41.6% |
| O=C(Cc1ccccc1)NNc1nc(Cl)nc(N2CCN(C(c3ccccc3)c3ccccc3)CC2)n1 | 83% | 94.2% | 89.7% | 98.6% | 102% | 74.3% | -26.6% (active) | 98.5% | 95.4% | 98.6% |
| O=C(c1nc2ccccc2[nH]1)C1C(c2ccc(Cl)cc2)C2CC3CCCC[C@H]3N2[C@@]12C(=O)Nc1cc(Cl)ccc12 (stereo not given in full) | 58.6% | 58.8% | 62.2% | 68.7% | 23.1% | 46.3% | 56.4% | 35.2% | 48.4% | 29.8% |
| COc1ccc(-c2nc(S(=O)(=O)c3ccccc3)c(S(=O)CC(=O)N3CCC(C)CC3)o2)cc1 (stereo not given) | 54.1% | 80.3% | 73.2% | 76.6% | 80.4% | -22.6% (active) | -86.6% (active) | 77.4% | 10.3% | 48.7% |
| C=C(C)[C@@H]1CC[C@]2(C(=O)N3CCN(C)CC3)CC[C@]3(C)[C@H](CC[C@@H]4[C@@]5(C)CC[C@H](O)C(C)(C)[C@@H]5CC[C@]43C)[C@@H]12 | -14.5% (active) | 129% | 10.4% | 55.6% | -69.5% (active) | 14.5% | -89.6% (active) | -82.4% (active) | -95.1% (active) | -69.2% (active) |
| CCOc1cccc(-c2nc(N)nc(Nc3ccccc3SSc3ccccc3Nc3nc(N)nc(-c4cccc(OCC)c4)n3)n2)c1 | 43.8% | 68% | 85.1% | -0.309% (active) | 35.6% | 97.2% | 90.8% | -10.8% (active) | 84.9% | 109% |
| Cc1ccc(-c2nc3ccccn3c2/C=C2/C(=O)Nc3cc(Cl)ccc32)cc1 | 72.4% | 94.5% | 98% | 83.7% | 82.3% | 110% | 68.7% | 90.6% | 92.7% | 84% |
